# Source: PubChem BioAssay (National Center for Advancing Translational Sciences (NCATS))
# This is a sample that favours compounds with a hit; in the whole collection about 3.8% have one here.
# A549 tox-1: Nrf2 qHTS screen for inhibitors: counterscreen for cytotoxicity; 390,000 tested, 0.16% active; A549 ARE-Fluc cells, CellTiter-Fluor viability, 18-24 h; AID 504648, 2011; Potency, µM (series often up to 46 µM), without a hit: at the top dose activity change, negative = cytotoxicity, hits mostly inhibitors; further: on the % scale 0 is the no-effect control and ±100 the full control effect
#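 A549 ARE-Fluc cells in 5% FBS OPTI-MEM, 5000 cells/well, rested 2 h then exposed to compounds in concentration-response for 18-24 h at 37 °C. Viability by CellTiter-Fluor fluorescence (Ex 405/Em 525) after 30 min; luciferase luminescence (BugLite, 15 min, RT) read afterwards.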
# ATXN2 expr inh: Primary qHTS for Inhibitors of ATXN expression; HEK-293 ATXN2-luciferase reporter, luminescence, 24 h; Potency, µM (series often up to 57 µM), inactives show at the top dose activity change, negative = inhibition, hits mostly inhibitors; 360,000 tested, 0.72% active; further: on the % scale 0 is the no-effect control and ±100 the full control effect; nearly all actives have a fitted effect of over 55% in size
#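 qHTS (up to 57 uM final) was run with 24 h compound exposure of reporter cells at 37 °C. Each well was multiplexed: SteadyGlo luminescence measured ATXN2-luciferase expression after a fluorogenic Gly-Phe-AFC viability readout (25 uM final).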
# ATXN viability: Viability Counterscreen for Primary qHTS for Inhibitors of ATXN expression; AID 651635, 2014; Potency, µM (doses to about 56.7 µM), usual class: cytotoxic; S2 cells (HEK-293 line with an ATXN2-luciferase reporter) viability, CellTiter-Fluor protease fluorescence, 24 h; 400,000 tested, 0.49% active; further: nearly all actives have a fitted effect of over 40% in size
# Nrf2 inh: Nrf2 qHTS screen for inhibitors; A549 ARE-Fluc reporter, luciferase luminescence, 18-24 h; Potency, µM (series often up to 46 µM), for inactives: at the highest dose activity change, negative = inhibition, hits mostly inhibitors; 360,000 tested, 2.1% active; AID 504444, 2011; further: on the % scale 0 is the no-effect control and ±100 the full control effect; nearly all actives have a fitted effect of over 60% in size
#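 Two sequential reads on A549 ARE_Fluc cells exposed to compound for 18-24 h: a CellTiter-Fluor fluorescence read for viability, then a luciferase luminescence read for Nrf2/ARE activity.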
# TGFb SMAD3 inh: qHTS for Inhibitors of TGF-b | HepG2 CAGA-GFP TGF-b/SMAD3 reporter, GFP fluorescence, 18 h; TGF-beta stimulated, 500 pg/mL final | Potency, µM (series often up to 46.1 µM), for the others: at the highest dose activity, negative = inhibition, hits mostly inhibitors | 410,000 tested, 1.2% active | AID 588855, 2011; further: on the % scale 0 is the no-effect control and ±100 the full control effect; nearly all actives have a fitted effect of over 65% in size
#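 Per well, imaged GFP fluorescence of HEPG2 CAGA-GFP cells gives the signal; cells get compound, then TGF-beta (500 pg/mL final), 18 h at 37 degrees C; %Activity versus -TGF-beta and +DMSO controls.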
# HepG2 tox: qHTS for Inhibitors of TGF-b: Cytotox Counterscreen; HepG2 CAGA-GFP viability, ATP luminescence, 18 h; Potency, µM (series often up to 46.1 µM), without a hit: at the top dose activity change, negative = cytotoxicity, hits mostly cytotoxic; 410,000 tested, 0.76% active
#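 CellTiter-Glo luminescence gave cytotoxicity after 18 hours at 37 degrees C. The cells were HepG2 CAGA-GFP in 1% FBS DMEM, stimulated with 500 pg/mL TGF-beta after compound addition. %Activity was normalised to no-cell wells (complete cell-killing) and DMSO (no toxicity), and curves were fitted and classified.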
# FLuc counter 3: Nrf2 qHTS screen for inhibitors: Purified Fluc Biochemical Counterscreen for Hit Validation. Potency, µM (titrated, usually from 57.5 µM), without a hit: at the highest dose activity change, negative = inhibition, usual class: inhibitors. shares compounds with Nrf2 inh. purified firefly luciferase, luminescence inhibition. 1,400 tested, 4% active; further: on the % scale 0 is the no-effect control and ±100 the full control effect; nearly all actives have a fitted effect of over 65% in size
# Target sequence (P08659 whole entry, looked up): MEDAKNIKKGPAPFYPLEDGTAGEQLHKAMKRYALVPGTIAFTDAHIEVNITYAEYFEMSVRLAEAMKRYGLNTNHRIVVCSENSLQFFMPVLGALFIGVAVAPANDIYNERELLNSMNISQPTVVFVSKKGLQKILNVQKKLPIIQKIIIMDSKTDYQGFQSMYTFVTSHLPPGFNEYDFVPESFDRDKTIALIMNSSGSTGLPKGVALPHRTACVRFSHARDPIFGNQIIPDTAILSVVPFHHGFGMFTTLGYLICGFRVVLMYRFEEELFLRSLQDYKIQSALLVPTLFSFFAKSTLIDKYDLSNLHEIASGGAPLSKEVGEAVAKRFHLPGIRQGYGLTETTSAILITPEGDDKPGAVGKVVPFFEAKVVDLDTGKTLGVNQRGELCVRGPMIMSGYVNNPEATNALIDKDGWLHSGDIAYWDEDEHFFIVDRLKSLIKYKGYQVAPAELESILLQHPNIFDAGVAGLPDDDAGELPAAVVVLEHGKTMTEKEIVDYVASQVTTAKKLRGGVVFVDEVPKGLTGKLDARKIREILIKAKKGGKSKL
# A549 tox-2: Nrf2 qHTS screen for inhibitors: A549 ARE-Fluc Cytotoxicity Counterscreen for Hit Validation. shares compounds with Nrf2 inh. A549 ARE-Fluc cells, cytotoxicity counterscreen. Potency, µM (series often up to 46.1 µM), for the others: at the highest dose activity change, negative = cytotoxicity, most hits filed as inhibitors. 1,400 tested, 2% active. AID 720523, 2013;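 further: cells exposed to compounds for 18 to 24 hours; on the % scale 0 is the no-effect control and ±100 the full control effect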
# Nrf2 ARE inh: Nrf2 qHTS screen for inhibitors: Nrf2 A549 ARE-Fluc Confirmation Assay for Hit Validation. shares compounds with Nrf2 inh. Potency, µM (series often up to 46.1 µM), inactives show at the highest dose activity change, negative = inhibition, usual class: inhibitors. AID 720524, 2013. 1,400 tested, 74% active. A549 ARE-firefly luciferase reporter, luminescence; further: on the % scale 0 is the no-effect control and ±100 the full control effect; nearly all actives have a fitted effect of over 65% in size
# * = called active by the depositor; i = inactive; ? = inconclusive; . = no result given; ! = repeats disagree. The call rests on the fitted dose curve; in most records, active means well fitted curve in the direction sought with a large enough effect; inconclusive means small, poorly fitted or top-dose-only effect, or another doubt; inactive means no such curve, though single readings can be large; an effect the other way counts as inactive or inconclusive. Potency means the concentration at half of the fitted maximal effect.
SMILES,A549 tox-1,ATXN2 expr inh,ATXN viability,Nrf2 inh,TGFb SMAD3 inh,HepG2 tox,FLuc counter 3,A549 tox-2,Nrf2 ARE inh
Cc1ccc(C)c(OCc2ccc(C(=O)Nc3ccc([N+](=O)[O-])cn3)o2)c1,-2.8%,.,?,2.91µM*,?,-21.7%,3.1%,-2.5%,5.17µM*
CCCNC(=O)Cn1nc(-c2ccccc2OC)ccc1=O,.,.,i,.,5.1%,7.0%,.,.,.
O=C(Nc1ccc(N2CCN(C(=O)c3cccs3)CC2)c(Cl)c1)c1ccco1,?,-15.7%,i,.,-6.5%,-14.1%,.,.,.
CCOc1cc(Cl)c(S(=O)(=O)n2cc(C)nc2CC)cc1Cl,-8.0%,.,.,8.2µM*,-23.1%,-11.7%,2.9%,0.1%,8.2µM*
O=C(NCCc1ccccc1)C1CCN(c2ncccn2)CC1,8.2%,2.0%,i,?,2.4%,-14.2%,.,.,.
Cn1nc(C(C)(C)C)cc1C(=O)NCc1ccc2c(c1)OCO2,-17.6%,?,i,1.84µM*,-17.4%,-5.5%,3.9%,-16.2%,3.66µM*
Cc1c(Cl)cccc1NS(=O)(=O)c1cc2c(cc1F)NC(=O)CC2,-2.9%,.,.,?,.,.,.,.,.
CCOc1ccc(S(=O)(=O)N(CC)CC(=O)NCc2ccncc2)cc1C,0.2%,17.2%,i,-18.1%,-25.7%,-11.2%,.,.,.
COc1c(C)cc(S(=O)(=O)NCCc2c(C)[nH]c3ccccc23)c(C)c1C,-7.3%,-23.1%,i,?,?,-44.2%,.,.,.
NC(Cc1ccccc1)c1csc(Nc2ccc(C(F)(F)F)cn2)n1 (centres undefined),.,?,i,.,?,-83.6%,.,.,.
CC(C)n1cnc2c(Nc3ccc(F)c(Cl)c3)nc(NCCO)nc21,-7.4%,-23.1%,?,18.0%,?,-39.2%,.,.,.
C[C@H]1CN([C@@H](C)CO)C(=O)c2cccc(NS(=O)(=O)c3ccc(F)cc3)c2O[C@H]1CN(C)Cc1ccc(Cl)c(Cl)c1,-14.8%,0.0%,?,5.17µM*,?,-12.4%,3.1%,?,18.4µM*
CC1=CC(=O)C2=C(C)CC[C@@H]3[C@H](OC(=O)[C@H]3C)[C@@H]12,-3.0%,7.4%,i,6.51µM*,?,0.3%,6.0%,-7.9%,6.51µM*
C1=C/C(=C2/C=Cc3ccccc32)c2ccccc2N1,.,.,.,.,?,-33.6%,-15.5%,?,6.51µM*
COc1ccc(N2CCN(C(=O)CN3CCN(c4nc(-c5ccc(F)cc5)cs4)CC3)CC2)cc1,?,-15.5%,i,7.31µM*,-8.4%,-2.3%,-5.4%,-16.0%,11.6µM*
